Measurements from PubChem BioAssay (Tox21).
“And” between values parts separate entries of the source, which are not always exact repeats. Identical values can stand only once. Records with an inconclusive call do not appear. Entries that show only a call come without a potency. Where a structure was tested more than once in an assay, its records may differ in their call. The source made the active and inactive calls. Unless noted, the call rests on the fitted dose curve; in most records, active means well fitted curve in the direction sought with a large enough effect in the repeat runs; inconclusive means weak or mixed curves; inactive means no such curve, though single readings can be large; an effect the other way counts as inactive or inconclusive.

Key:
[1] = qHTS assay to identify small molecule agonists of the estrogen related receptor signaling pathway with the pleiotropic PPARgamma coactivator (PGC) (AID 1224823)
Method in brief: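 Luminescence from One-Glo reagent (30 min, room temperature) was read after 18 h compound treatment at 37 C of PGC/ERR cells plated 6 h beforehand; compounds delivered in DMSO by pin tool.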

[2] = target: Luciferin 4-monooxygenase (Photinus pyralis) (UniProt P08659); assay: qHTS assay to identify small molecule inhibitors of firefly luciferase (AID 1224835); further: nearly all actives have a fitted effect of over 25% in size; further: potency means the concentration at half of the fitted maximal effect
Chain of Luciferin 4-monooxygenase (Photinus pyralis) (P08659 whole entry, looked up): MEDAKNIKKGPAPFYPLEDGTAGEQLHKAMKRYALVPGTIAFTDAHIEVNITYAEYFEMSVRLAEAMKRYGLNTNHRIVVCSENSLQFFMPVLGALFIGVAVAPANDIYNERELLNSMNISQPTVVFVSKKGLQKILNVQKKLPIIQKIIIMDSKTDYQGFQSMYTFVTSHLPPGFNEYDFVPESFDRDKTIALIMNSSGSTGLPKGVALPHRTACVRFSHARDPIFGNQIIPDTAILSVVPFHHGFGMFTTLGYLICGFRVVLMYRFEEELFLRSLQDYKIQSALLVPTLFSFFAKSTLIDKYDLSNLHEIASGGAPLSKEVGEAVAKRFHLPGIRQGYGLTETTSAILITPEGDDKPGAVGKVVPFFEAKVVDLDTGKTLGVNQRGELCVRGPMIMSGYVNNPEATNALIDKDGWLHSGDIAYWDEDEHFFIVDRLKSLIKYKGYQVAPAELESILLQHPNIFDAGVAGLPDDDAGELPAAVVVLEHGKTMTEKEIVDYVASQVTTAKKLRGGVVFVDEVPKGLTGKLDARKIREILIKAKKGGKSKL
Method in brief: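 Quantitative HTS format; KM concentrations of both substrates. Purified P. pyralis FLuc activity quantified from luminescence images.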

[3] = qHTS assay to identify small molecule antagonists of the constitutive androstane receptor (CAR) signaling pathway - cell viability counter screen (AID 1224837); further: nearly all actives have a fitted effect of over 45% in size; further: potency means the concentration at half of the fitted maximal effect
Method in brief: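 Cells are seeded, rested 4 hr at 37 C/5% CO2, dosed with compound (15-point series) and 50 nM CITCO, incubated a further 23 hr, and then CellTiter-Fluor reagent is added before fluorescence is read. The line is HepG2 with stable hCAR and CYP2B6-2.2kb.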

[4] = target: Nuclear receptor subfamily 1 group I member 3 (Homo sapiens) (UniProt Q14994); assay: qHTS assay to identify small molecule antagonists of the constitutive androstane receptor (CAR) signaling pathway (AID 1224838);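 further: HepG2 cells stably expressing hCAR with CYP2B6 luciferase reporter stimulated by CITCO; nearly all actives have a fitted effect of over 40% in size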; further: potency means the concentration at half of the fitted maximal effect
Chain of Nuclear receptor subfamily 1 group I member 3 (Homo sapiens) (Q14994 whole entry, looked up): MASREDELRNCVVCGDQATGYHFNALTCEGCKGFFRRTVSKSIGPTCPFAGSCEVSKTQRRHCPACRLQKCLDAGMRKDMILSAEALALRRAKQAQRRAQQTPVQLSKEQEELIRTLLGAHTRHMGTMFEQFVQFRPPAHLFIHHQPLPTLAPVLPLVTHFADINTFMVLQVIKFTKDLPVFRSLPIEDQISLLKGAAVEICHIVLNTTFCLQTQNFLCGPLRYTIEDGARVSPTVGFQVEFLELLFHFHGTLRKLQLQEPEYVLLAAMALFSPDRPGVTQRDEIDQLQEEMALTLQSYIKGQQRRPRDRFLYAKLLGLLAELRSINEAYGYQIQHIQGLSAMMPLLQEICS
Method in brief: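 Luminescence from a CYP2B6-2.2kb promoter reporter in hCAR-expressing HepG2 cells reflects CAR signaling. Cells received compounds at 15 concentrations and 50 nM CITCO (final), then incubated 24 h at 37 C/5% CO2.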

[5] = target: Nuclear receptor subfamily 1 group I member 3 (Homo sapiens) (UniProt Q14994); assay: qHTS assay to identify small molecule agonists of the constitutive androstane receptor (CAR) signaling pathway (AID 1224839); further: nearly all actives have a fitted effect of over 15% in size; further: potency means the concentration at half of the fitted maximal effect
Method in brief: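 Double-stable HepG2 cells (hCAR, CYP2B6-2.2kb) seeded 4 h before compound addition. Exposure 24 h with 0.75 uM PK11195 final. Luciferase detected by ONE-Glo.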

[6] = qHTS assay to identify small molecule antagonists of the estrogen related receptor signaling pathway with the pleiotropic PPARgamma coactivator (PGC) from Tox21 10K library (AID 1224841; call rule not given here; further: actives are mostly falling curves and most rising ones were filed inactive; nearly all actives have a fitted effect of over 50% in size; further: potency means the concentration at half of the fitted maximal effect)
Method in brief: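 Cells stably carrying the PGC/ERR reporter, seeded at 2,000 per well, received pin-transferred compounds 6 h post-plating. Exposure lasted 18 h at 37 C. Signal: One-Glo luminescence.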

[7] = target: Thyrotropin receptor (Homo sapiens) (UniProt P16473); assay: qHTS assay to identify small molecule agonists of the thyroid stimulating hormone receptor (TSHR) signaling pathway (AID 1224843; calls by dose curve; further: nearly all actives have a fitted effect of over 45% in size; further: potency means the concentration at half of the fitted maximal effect)
Chain of Thyrotropin receptor (Homo sapiens) (P16473 whole entry, looked up): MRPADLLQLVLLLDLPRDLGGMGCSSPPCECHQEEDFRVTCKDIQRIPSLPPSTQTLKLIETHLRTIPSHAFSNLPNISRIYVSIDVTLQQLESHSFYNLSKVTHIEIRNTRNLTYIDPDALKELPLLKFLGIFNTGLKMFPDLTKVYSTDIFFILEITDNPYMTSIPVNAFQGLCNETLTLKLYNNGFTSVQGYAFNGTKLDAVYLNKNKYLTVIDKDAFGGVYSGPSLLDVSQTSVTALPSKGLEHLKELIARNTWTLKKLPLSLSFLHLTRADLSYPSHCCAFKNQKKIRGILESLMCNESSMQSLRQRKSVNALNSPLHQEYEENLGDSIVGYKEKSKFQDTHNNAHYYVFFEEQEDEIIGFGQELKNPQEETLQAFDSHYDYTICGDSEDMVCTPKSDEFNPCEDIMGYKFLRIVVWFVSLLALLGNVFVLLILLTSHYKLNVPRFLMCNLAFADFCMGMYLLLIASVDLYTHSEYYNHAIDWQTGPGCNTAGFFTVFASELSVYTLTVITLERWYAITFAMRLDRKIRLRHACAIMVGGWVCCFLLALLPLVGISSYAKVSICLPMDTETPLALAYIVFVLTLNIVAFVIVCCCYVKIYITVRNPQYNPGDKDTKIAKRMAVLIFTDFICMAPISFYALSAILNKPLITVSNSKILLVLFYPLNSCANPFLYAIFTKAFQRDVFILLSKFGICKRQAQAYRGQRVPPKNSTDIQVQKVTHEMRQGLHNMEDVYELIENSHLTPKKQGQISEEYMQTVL
Method in brief: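 Compounds are titrated over 15 concentrations, in triplicate, onto TSHR-HEK293 cells seeded at 800/well. Plates sit 30 min at room temperature before cAMP-d2 and anti-cAMP cryptate are added; signal is read after a further hour.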

[8] = qHTS assay to identify small molecule antagonists of the estrogen related receptor (ERR) signaling pathway from Tox21 library - cell viability counter screen (AID 1224834); further: nearly all actives have a fitted effect of over 30% in size; further: potency means the concentration at half of the fitted maximal effect
Method in brief: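 Compounds in DMSO were pinned onto ERR cells that had been incubated for 6 h, and the plates were held at 37 C for 17.5 h. CellTiter-Fluor reagent was then added and fluorescence was measured after 30 min.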

[9] = qHTS assay to identify small molecule agonists of the constitutive androstane receptor (CAR) signaling pathway - cell viability counter screen (AID 1224836); further: nearly all actives have a fitted effect of over 45% in size; further: potency means the concentration at half of the fitted maximal effect
Method in brief: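 Using CellTiter-Fluor, viability of HepG2 cells harbouring hCAR and CYP2B6-2.2kb was measured following 23 h incubation with a 15-concentration compound series plus PK11195 (0.75 uM final).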

[10] = qHTS assay to identify small molecule antagonists of the estrogen related receptor signaling pathway with the pleiotropic PPARgamma coactivator (PGC) from Tox21 10K library - cell viability counter screen (AID 1224840; active means well fitted cell-killing curve with a large enough effect in the repeat runs, not every such curve was filed as active; further: nearly all actives have a fitted effect of over 40% in size; further: potency means the concentration at half of the fitted maximal effect)
Method in brief: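 Cell viability is measured by CellTiter-Fluor fluorescence in PGC/ERR cells that receive compounds after a 6-hour attachment period and are then incubated 17.5 hours at 37 C.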

SMILES | outcome [1] | Potency [2] | Potency [3] | Potency [4] | Potency [5] | Potency [6] | Potency [7] | Potency [8] | Potency [9] | Potency [10]
Nc1c2c(nc3ccccc13)CCCC2 | inactive | inactive | inactive | 54.5 µM (active) and 43.3 µM (active) and inactive | inactive | inactive | inactive |  |  | 
Cc1c(C(=O)O)c(O)cc2c1C(=O)c1c(O)c([C@@H]3O[C@H](CO)[C@@H](O)[C@H](O)[C@H]3O)c(O)c(O)c1C2=O |  | 34.7 µM (active) and 35.6 µM (active) and 17.4 µM (active) |  |  |  |  |  | 33.5 µM (active) and 27.3 µM (active) |  | 
NC(CO)(CO)CO |  | inactive | inactive | inactive | inactive |  | inactive | inactive |  | 
CC(=O)C(=O)O |  | inactive | inactive | inactive | inactive |  | inactive | inactive | inactive | inactive
CC(=O)CCC(=O)O |  | inactive | inactive |  | inactive |  | inactive | inactive | inactive | 
C1=CC2C3C=CC(C3)C2C1 (configuration not stated) | inactive | inactive | inactive |  | inactive | 60 µM (active) |  |  |  | inactive
COc1ccc(C(Cl)=C(c2ccc(OC)cc2)c2ccc(OC)cc2)cc1 |  | inactive | inactive | inactive | inactive | 27.2 µM (active) and 30.6 µM (active) and 23.7 µM (active) |  | inactive | inactive | 
CN1CCc2cccc3c2[C@H]1Cc1ccc(O)c(O)c1-3 |  | inactive | 49.1 µM (active) and 22.8 µM (active) | inactive | 15.5 µM (active) and 9.09 µM (active) and 15 µM (active) | 30.9 µM (active) and 20.4 µM (active) and 29.8 µM (active) |  | 27.6 µM (active) and 22.8 µM (active) and 26.6 µM (active) |  | 
Nc1ccc(O)c([N+](=O)[O-])c1 | inactive | 79.6 µM (active) |  | 12.2 µM (active) |  | inactive |  |  |  | 
COc1ccc2c(c1)c(CC(=O)O)c(C)n2C(=O)c1ccc(Cl)cc1 | inactive | inactive | inactive |  | inactive | 30.8 µM (active) and inactive | inactive | inactive |  | 
CN(C)CCOC(C)(c1ccccc1)c1ccccn1 (configuration not stated) | inactive | inactive | inactive |  | inactive | inactive | inactive |  | inactive | inactive
Nc1c(N=Nc2ccc(-c3ccc(N=Nc4cc(S(=O)(=O)O)c5ccccc5c4N)cc3)cc2)cc(S(=O)(=O)O)c2ccccc12 |  | 39.9 µM (active) | 24.3 µM (active) |  | inactive | 21.7 µM (active) |  | 21.7 µM (active) | 27.3 µM (active) | 21.7 µM (active)
O=S1(=O)OC(c2ccc(O)cc2)(c2ccc(O)cc2)c2ccccc21 |  | 31.7 µM (active) and 17.8 µM (active) and 12.3 µM (active) | 27.3 µM (active) and 13.3 µM (active) | inactive | inactive | 54.5 µM (active) and 61.1 µM (active) and inactive |  | 27.3 µM (active) and 18.8 µM (active) | 30.6 µM (active) and 27.3 µM (active) and 33.5 µM (active) | 30.6 µM (active) and 27.3 µM (active) and 21.1 µM (active)
NS(=O)(=O)O |  | inactive | inactive |  |  |  |  | inactive |  | 
O=C(O)c1ccccc1 |  | inactive | inactive | inactive | inactive |  | inactive | inactive | inactive | 
CC(C)NCC(O)c1ccc(O)c(O)c1 (configuration not stated) | inactive |  | inactive |  |  | inactive | 7.6 nM (active) and 4.9 nM (active) and 11.9 nM (active) |  | inactive | 
CN1CCC[C@H]1c1cccnc1 |  | inactive | inactive |  |  |  |  | inactive |  | 
CC(C)C(=O)Nc1ccc([N+](=O)[O-])c(C(F)(F)F)c1 | inactive | inactive | inactive |  | inactive | 28.1 µM (active) and 30.6 µM (active) and 21.1 µM (active) | inactive |  |  | 
CCN(CC)C(=O)c1cccc(C)c1 |  | inactive | inactive |  |  | inactive | inactive | inactive | inactive | 
COc1cccc(O)c1O |  | inactive | inactive |  | inactive |  |  | 63.5 µM (active) |  | 
Cc1ncc([N+](=O)[O-])n1CCO |  | inactive | inactive | inactive | inactive | inactive | inactive | inactive |  | inactive
O=C1NC(=O)C(c2ccccc2)(c2ccccc2)N1 |  | inactive | inactive |  | inactive |  | inactive | inactive | inactive | inactive
CCCCNC(=O)NS(=O)(=O)c1ccc(C)cc1 | inactive | inactive | inactive |  |  | inactive |  | inactive | inactive | 
